Reference: the supplement of paper PMC10849652
The full data set covers some 7,900 targets. This sample favours those with a hit. About 0.6% of all pairs of compound and target were hits. Unmarked numbers belong to inactive results.

Key:
Experiment in all cases: log2 fold change, soluble protein after heating vs DMSO (PISA); higher = thermal stabilisation; K562 cells, 10 uM, 30 min; active = over 0.2 and 3.5 SD of the protein, either way, in both replicates (recomputed)
bafetinib = compound: Cc1ccc(NC(=O)c2ccc(CN3CC[C@H](N(C)C)C3)c(C(F)(F)F)c2)cc1Nc1nccc(-c2cncnc2)n1 [bafetinib]
Method in brief: (§1)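 Soluble protein was defined as the supernatant after 21,000xg for 90 min. It came from K562 cells at 2×10^6 cells/mL given 10 μM compound for 30 min, heated in aliquots for 3 min across 48°C-58°C, pooled, and extracted in PBS with 0.5% NP-40 at 4°C, and was quantified by TMTpro 16plex LC-MS/MS with equalised channel sums. Thermal stability against control samples, from duplicates, is reported as log2 fold change.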

[1] = compound: Cc1cccc(CC(=O)N2CCc3c2ccc(-c2cn(C)c4ncnc(N)c24)c3F)n1
Method in brief: as §1

nilotinib = compound: Cc1cn(-c2cc(NC(=O)c3ccc(C)c(Nc4nccc(-c5cccnc5)n4)c3)cc(C(F)(F)F)c2)cn1 [nilotinib]
Method in brief: as §1

[2] = compound: Cc1nc(Nc2n[nH]c3c2CN(C(=O)N[C@H](CN(C)C)c2ccccc2)C3(C)C)c2sccc2n1
Method in brief: as §1

dasatinib = compound: Cc1nc(Nc2ncc(C(=O)Nc3c(C)cccc3Cl)s2)cc(N2CCN(CCO)CC2)n1 [dasatinib]
Method in brief: as §1

[3] = compound: Cc1ncc(-c2ccnc(Nc3ccc(S(C)(=O)=O)cc3)n2)n1C(C)C
Method in brief: as §1

[4] = compound: Cn1cc(-c2ccc3c(c2)CCN3C(=O)Cc2cccc(C(F)(F)F)c2)c2c(N)ncnc21
Method in brief: as §1

[5] = compound: Cn1cc(-c2ccc3nnc(C(F)(F)c4ccc5ncccc5c4)n3n2)cn1
Method in brief: as §1

tipifarnib = compound: Cn1cncc1[C@@](N)(c1ccc(Cl)cc1)c1ccc2c(c1)c(-c1cccc(Cl)c1)cc(=O)n2C [tipifarnib]
Method in brief: as §1

mubritinib = compound: FC(F)(F)c1ccc(/C=C/c2nc(COc3ccc(CCCCn4ccnn4)cc3)co2)cc1 [mubritinib]
Method in brief: as §1

[6] = compound: NC(=O)Nc1cc(-c2cccc(F)c2)sc1C(=O)N[C@H]1CCCNC1
Method in brief: as §1

[7] = compound: NC(=O)c1cnc(N[C@@H]2CCCC[C@@H]2N)nc1Nc1cccc(-n2nccn2)c1
Method in brief: as §1

[8] = compound: NC1(c2ccc(-c3nc4ccn5c(=O)[nH]nc5c4cc3-c3ccccc3)cc2)CCC1
Method in brief: as §1

[9] = compound: NCC(=O)Nc1ccc(-n2nc(C(F)(F)F)cc2-c2ccc3c(ccc4ccccc43)c2)cc1
Method in brief: as §1

entinostat = compound: Nc1ccccc1NC(=O)c1ccc(CNC(=O)OCc2cccnc2)cc1 [entinostat]
Method in brief: as §1

vorinostat = compound: O=C(CCCCCCC(=O)Nc1ccccc1)NO [vorinostat]
Method in brief: as §1

citarinostat = compound: O=C(CCCCCCNC(=O)c1cnc(N(c2ccccc2)c2ccccc2Cl)nc1)NO [citarinostat]
Method in brief: as §1

silmitasertib = compound: O=C(O)c1ccc2c(c1)nc(Nc1cccc(Cl)c1)c1ccncc12 [silmitasertib]
Method in brief: as §1

[10] = compound: O=C1NC(=O)C(c2cnc3ccccn23)=C1c1cn2c3c(cc(F)cc13)CN(C(=O)N1CCCCC1)CC2
Method in brief: as §1

[11] = compound: c1cc(OCCN2CCCCC2)cc(-c2n[nH]c3ccc(-c4nnc[nH]4)cc23)c1
Method in brief: as §1

Chain of UniProt O43665 (O43665 whole entry, looked up): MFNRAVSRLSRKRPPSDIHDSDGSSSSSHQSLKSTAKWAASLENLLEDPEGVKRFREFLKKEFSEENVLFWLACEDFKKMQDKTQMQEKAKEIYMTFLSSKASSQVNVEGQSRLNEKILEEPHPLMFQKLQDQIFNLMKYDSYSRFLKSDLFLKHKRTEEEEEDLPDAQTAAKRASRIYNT
Chain of UniProt Q92878 (Q92878 whole entry, looked up): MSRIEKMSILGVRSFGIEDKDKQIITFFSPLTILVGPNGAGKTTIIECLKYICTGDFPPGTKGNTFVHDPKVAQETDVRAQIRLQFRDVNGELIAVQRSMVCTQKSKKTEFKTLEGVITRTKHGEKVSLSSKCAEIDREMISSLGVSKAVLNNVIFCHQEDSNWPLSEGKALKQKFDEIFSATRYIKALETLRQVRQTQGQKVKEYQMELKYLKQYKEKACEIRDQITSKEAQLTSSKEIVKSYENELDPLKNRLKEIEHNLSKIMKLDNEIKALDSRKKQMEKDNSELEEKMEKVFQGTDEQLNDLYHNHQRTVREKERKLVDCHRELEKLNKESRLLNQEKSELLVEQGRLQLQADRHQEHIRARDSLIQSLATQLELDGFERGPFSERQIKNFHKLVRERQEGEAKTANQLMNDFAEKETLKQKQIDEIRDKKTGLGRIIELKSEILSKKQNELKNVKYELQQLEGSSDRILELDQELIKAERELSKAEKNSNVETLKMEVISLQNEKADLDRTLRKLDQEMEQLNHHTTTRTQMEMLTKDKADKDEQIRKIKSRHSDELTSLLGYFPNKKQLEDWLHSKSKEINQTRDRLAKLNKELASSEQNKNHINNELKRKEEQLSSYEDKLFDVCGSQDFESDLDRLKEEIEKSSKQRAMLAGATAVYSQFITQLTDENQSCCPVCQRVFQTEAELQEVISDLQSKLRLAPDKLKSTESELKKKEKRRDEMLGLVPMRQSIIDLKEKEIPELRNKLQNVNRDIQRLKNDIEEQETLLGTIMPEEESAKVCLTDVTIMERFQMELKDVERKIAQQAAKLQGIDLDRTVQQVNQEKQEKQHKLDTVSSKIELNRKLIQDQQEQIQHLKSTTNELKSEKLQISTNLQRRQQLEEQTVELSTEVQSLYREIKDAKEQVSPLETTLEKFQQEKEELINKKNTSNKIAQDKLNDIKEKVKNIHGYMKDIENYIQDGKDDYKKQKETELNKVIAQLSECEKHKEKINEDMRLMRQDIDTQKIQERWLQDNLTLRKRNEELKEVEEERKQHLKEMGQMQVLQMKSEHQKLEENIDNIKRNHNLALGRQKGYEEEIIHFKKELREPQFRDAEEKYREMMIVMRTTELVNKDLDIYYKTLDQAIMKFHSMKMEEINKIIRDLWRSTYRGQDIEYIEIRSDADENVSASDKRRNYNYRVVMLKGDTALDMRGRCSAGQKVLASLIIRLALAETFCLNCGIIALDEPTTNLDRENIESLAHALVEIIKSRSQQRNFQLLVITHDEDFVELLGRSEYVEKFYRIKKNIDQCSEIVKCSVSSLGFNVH
Chain of UniProt Q99590 (Q99590 whole entry, looked up): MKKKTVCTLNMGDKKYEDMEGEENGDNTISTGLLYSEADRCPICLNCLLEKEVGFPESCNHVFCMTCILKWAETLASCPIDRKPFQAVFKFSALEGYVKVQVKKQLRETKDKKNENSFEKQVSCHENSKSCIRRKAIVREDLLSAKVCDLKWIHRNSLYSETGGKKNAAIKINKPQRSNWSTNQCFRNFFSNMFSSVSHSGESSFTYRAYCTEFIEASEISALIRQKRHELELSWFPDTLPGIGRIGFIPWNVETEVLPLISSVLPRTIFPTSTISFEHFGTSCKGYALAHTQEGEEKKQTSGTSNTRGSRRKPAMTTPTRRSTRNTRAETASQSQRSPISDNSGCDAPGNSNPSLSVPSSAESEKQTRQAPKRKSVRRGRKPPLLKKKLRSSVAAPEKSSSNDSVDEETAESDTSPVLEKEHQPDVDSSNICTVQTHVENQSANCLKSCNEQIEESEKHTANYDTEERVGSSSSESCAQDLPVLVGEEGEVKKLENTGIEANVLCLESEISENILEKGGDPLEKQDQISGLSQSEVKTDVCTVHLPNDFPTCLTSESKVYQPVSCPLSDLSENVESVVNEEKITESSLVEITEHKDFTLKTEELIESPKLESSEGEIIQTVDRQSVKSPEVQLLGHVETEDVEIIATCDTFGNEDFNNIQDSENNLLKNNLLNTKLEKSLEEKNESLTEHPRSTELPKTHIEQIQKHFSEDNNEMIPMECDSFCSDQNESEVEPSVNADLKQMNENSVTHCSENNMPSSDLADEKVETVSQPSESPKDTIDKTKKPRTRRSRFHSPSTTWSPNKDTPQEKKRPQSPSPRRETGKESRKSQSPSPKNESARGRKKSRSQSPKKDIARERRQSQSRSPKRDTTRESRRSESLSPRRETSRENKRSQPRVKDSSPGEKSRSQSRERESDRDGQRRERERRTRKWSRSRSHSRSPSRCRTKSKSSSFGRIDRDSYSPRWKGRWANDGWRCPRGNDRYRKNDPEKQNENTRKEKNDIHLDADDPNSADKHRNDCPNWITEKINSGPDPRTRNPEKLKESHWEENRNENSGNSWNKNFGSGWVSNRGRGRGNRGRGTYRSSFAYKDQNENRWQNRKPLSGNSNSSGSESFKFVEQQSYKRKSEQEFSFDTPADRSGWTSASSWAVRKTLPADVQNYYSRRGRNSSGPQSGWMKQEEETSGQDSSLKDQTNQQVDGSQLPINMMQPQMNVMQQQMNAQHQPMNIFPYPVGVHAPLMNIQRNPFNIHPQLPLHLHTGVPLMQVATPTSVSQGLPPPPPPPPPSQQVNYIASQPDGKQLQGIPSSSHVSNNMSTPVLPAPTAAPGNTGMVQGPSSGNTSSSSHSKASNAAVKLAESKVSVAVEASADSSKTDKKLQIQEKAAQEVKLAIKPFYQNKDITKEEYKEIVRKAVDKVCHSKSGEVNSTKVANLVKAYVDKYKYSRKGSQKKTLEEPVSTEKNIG
Chain of UniProt Q96IZ7 (Q96IZ7 whole entry, looked up): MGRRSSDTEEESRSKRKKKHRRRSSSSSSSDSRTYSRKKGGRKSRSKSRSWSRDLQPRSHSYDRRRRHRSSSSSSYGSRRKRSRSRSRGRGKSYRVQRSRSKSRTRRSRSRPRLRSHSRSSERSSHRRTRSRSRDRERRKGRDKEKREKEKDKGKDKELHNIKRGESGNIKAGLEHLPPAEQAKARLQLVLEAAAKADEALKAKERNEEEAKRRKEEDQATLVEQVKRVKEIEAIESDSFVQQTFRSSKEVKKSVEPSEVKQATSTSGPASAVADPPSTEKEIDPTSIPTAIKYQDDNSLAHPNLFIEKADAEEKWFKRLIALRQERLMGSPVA
Chain of UniProt P18754 (P18754 whole entry, looked up): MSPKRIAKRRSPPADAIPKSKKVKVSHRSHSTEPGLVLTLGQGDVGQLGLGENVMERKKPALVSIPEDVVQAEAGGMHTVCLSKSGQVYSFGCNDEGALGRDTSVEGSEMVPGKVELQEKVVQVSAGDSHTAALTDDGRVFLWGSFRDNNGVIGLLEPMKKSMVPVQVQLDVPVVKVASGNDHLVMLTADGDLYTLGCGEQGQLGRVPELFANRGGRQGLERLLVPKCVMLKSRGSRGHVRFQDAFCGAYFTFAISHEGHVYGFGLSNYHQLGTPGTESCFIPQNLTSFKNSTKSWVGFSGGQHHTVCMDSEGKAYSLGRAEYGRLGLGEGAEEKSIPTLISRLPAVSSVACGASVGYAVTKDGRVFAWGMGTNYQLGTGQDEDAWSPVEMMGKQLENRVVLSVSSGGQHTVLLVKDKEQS
Chain of UniProt P35244 (P35244 whole entry, looked up): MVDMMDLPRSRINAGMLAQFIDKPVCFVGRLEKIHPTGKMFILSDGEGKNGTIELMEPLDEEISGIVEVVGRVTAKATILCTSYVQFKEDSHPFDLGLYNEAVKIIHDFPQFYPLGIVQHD
Chain of UniProt Q9BUV8 (Q9BUV8 whole entry, looked up): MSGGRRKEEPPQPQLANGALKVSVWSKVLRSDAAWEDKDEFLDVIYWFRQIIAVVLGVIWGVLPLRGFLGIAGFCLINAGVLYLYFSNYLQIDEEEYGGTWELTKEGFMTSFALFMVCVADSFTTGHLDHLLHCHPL
Chain of UniProt Q96DX4 (Q96DX4 whole entry, looked up): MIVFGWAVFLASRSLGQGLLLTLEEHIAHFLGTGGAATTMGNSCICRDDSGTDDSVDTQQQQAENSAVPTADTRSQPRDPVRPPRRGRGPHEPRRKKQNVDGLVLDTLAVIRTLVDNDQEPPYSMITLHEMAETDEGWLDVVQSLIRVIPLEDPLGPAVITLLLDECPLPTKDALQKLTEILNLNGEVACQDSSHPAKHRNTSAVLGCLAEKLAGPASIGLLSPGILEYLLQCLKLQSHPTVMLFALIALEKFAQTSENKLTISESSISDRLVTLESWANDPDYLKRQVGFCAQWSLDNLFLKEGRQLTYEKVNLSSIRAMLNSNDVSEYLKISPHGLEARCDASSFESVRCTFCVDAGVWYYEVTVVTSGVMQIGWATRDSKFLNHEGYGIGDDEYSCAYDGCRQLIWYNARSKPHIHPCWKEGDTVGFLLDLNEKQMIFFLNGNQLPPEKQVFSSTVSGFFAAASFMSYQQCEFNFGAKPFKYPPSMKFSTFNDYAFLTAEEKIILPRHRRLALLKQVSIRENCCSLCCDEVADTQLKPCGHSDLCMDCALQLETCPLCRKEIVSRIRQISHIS
Chain of UniProt Q9H6H4 (Q9H6H4 whole entry, looked up): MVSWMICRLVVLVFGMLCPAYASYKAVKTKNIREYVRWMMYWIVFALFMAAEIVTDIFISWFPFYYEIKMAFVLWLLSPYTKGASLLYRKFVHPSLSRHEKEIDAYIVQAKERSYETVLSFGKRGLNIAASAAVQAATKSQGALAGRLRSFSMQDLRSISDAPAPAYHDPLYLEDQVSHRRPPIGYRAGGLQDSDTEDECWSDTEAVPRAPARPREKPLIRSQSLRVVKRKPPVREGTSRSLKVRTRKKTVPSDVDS
Chain of UniProt Q99643 (Q99643 whole entry, looked up): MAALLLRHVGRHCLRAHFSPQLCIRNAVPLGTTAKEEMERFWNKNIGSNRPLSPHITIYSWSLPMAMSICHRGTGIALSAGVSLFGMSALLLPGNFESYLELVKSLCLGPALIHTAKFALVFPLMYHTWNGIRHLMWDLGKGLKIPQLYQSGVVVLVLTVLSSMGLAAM

Target | log2 fold change (bafetinib) | log2 fold change [1] | log2 fold change (nilotinib) | log2 fold change [2] | log2 fold change (dasatinib) | log2 fold change [3] | log2 fold change [4] | log2 fold change [5] | log2 fold change (tipifarnib) | log2 fold change (mubritinib) | log2 fold change [6] | log2 fold change [7] | log2 fold change [8] | log2 fold change [9] | log2 fold change (entinostat) | log2 fold change (vorinostat) | log2 fold change (citarinostat) | log2 fold change (silmitasertib) | log2 fold change [10] | log2 fold change [11]
RPS15 (UniProt P62841) | 0.087 | -0.09 | 0.033 | 0.221 | 0.133 | -0.106 | -0.194 | -0.027 | 0.082 | -0.044 | 0.005 | -0.13 | 0.135 | 0 | -0.068 | 0 | -0.034 | 0.02 | 0.036 | -0.144
RPA3 (UniProt P35244) | 0.023 | 0.086 | -0.034 | -0.047 | 0.016 | 0.022 | 0.105 | -0.002 | 0.014 | 0.024 | 0.044 | 0.086 | -0.021 | 0.371 (active) | 0.102 | -0.005 | 0.1 | -0.007 | -0.164 | -0.071
RSPRY1 (UniProt Q96DX4) | 0.052 | -0.05 | 0.012 | -0.037 | -0.036 | 0.01 | 0.007 | -0.049 | 0.093 | -0.039 | -0.054 | 0.051 | -0.104 | 0.061 | -0.016 | -0.02 | -0.075 | 0.028 | -0.072 | -0.008
RGS10 (UniProt O43665) | -0.08 | 0.032 | -0.057 | 0.002 | -0.034 | 0.009 | 0.126 | -0.031 | -0.043 | -0.019 | 0.077 | 0.068 | -0.037 | 0.11 | 0.038 | 0.054 | 0.087 | 0.01 | -0.057 | 0.033
SETD3 (UniProt Q86TU7) | -0.015 | -0.005 | 0.002 | -0.009 | 0.006 | -0.023 | 0.033 | 0.031 | 0.029 | 0.052 | -0.007 | -0.019 | -0.045 | -0.002 | -0.02 | -0.035 | -0.015 | 0.007 | -0.022 | 0.031
RAD50 isoform 2 (UniProt Q92878) | -0.015 | 0.009 | -0.039 | -0.112 | -0.089 | -0.016 | 0.023 | 0.042 | -0.017 | 0.063 | -0.011 | -0.042 | -0.057 | -0.064 | 0.038 | -0.014 | 0.047 | -0.008 | -0.034 | 0.009
SCAF11 (UniProt Q99590) | 0.173 | -0.144 | 0.078 | -0.007 | 0.144 | 0.379 | -0.05 | -0.03 | 0.067 | 0.052 | 0.019 | 0.073 | 0.129 | -0.003 | -0.054 | 0.12 | -0.13 | -0.038 | 0.147 | -0.29
SDHC (UniProt Q99643) | 0 | -0.127 | 0.007 | 0.068 | 0.028 | -0.056 | -0.011 | -0.024 | 0.211 | 0.02 | -0.12 | 0.097 | -0.079 | 0.041 | -0.178 | -0.042 | 0.033 | 0.032 | 0 | -0.062
RCC1 isoform 2 (UniProt P18754) | 0.013 | 0.002 | 0.069 | -0.137 | -0.159 | 0 | 0.139 | -0.004 | -0.112 | 0.296 | -0.084 | -0.174 | -0.18 | -0.066 | 0.132 | 0.094 | 0.026 | -0.056 | -0.132 | -0.024
RPS4X (UniProt P62701) | 0.332 | 0 | 0.051 | 0.206 | 0.061 | -0.048 | -0.251 | -0.079 | 0.112 | -0.105 | 0.088 | 0.095 | 0.216 | 0.088 | -0.048 | 0.005 | -0.104 | 0.014 | 0.126 | -0.204
RAB5IF isoform 5 (UniProt Q9BUV8) | 0.034 | -0.01 | -0.042 | -0.011 | 0.062 | -0.051 | -0.054 | 0 | -0.013 | 0.079 | 0.008 | 0.103 | 0.003 | -0.107 | 0.007 | -0.019 | 0.225 | -0.032 | 0.168 | 0.047
RSRC1 (UniProt Q96IZ7) | 0.042 | -0.05 | 0.06 | -2.01 (active) | 0.028 | -0.024 | 0.003 | -0.021 | 0.038 | 0.012 | -0.019 | 0.162 | -0.005 | -0.013 | -0.04 | 0.022 | 0.049 | -0.275 (active) | -0.029 | -0.123
REEP4 (UniProt Q9H6H4) | 0.021 | 0.127 | -0.017 | -0.077 | -0.079 | 0.067 | -0.052 | -0.056 | -0.109 | -0.04 | 0.002 | -0.032 | -0.012 | 0.084 | 0.027 | 0.088 | 0.048 | 0.027 | 0.097 | -0.059
RPL38 (UniProt P63173) | 0.089 | 0.01 | 0.026 | 0.155 | 0.057 | -0.003 | -0.023 | -0.022 | -0.021 | 0.006 | -0.005 | 0.022 | 0.09 | 0.024 | -0.022 | 0.002 | -0.003 | -0.008 | 0 | -0.094
SEC16A isoform 5 (UniProt O15027) | 0.023 | 0.096 | 0.017 | -0.048 | -0.169 | 0.021 | -0.006 | -0.051 | 0.012 | -0.081 | 0.006 | -0.072 | -0.14 | 0.055 | 0.071 | 0.154 | 0.071 | -0.007 | 0.191 | -0.022
